# Results published in PubChem BioAssay (Tox21).
# Inconclusive results are not listed. Unmarked numbers belong to inactive results. The call rests on the fitted dose curve; in most records, active means well fitted cell-killing curve with a large enough effect in the repeat runs; inconclusive means weak or mixed curves; inactive means no such curve, though single readings can be large or run the other way.
# Assay: qHTS assay to identify small molecule agonists of the peroxisome proliferator-activated receptor delta (PPARd) signaling pathway - cell viability counter screen (AID 743211); further: nearly all actives have a fitted effect of over 55% in size
# Conditions: PPARd-bla HEK293H viability, CellTiter-Glo luminescence, 17 h; series mostly up to 62.6 µM; activity change, negative = cytotoxicity: at the top concentration
# Source text: U.S. Tox21 Program National Center for Advancing Translational Sciences [NCATS] NIH Chemical Genomics Center [NCGC] U.S. Environmental Protection Agency [EPA] National Institutes of Environmental Health Sciences [NIEHS] National Toxicology Program [NTP] U.S. Food and Drug Administration [FDA] Tox21 Assay Overview: The peroxisome proliferator-activated receptors (PPARs) are lipid-activated transcription factors of the nuclear receptor superfamily with three distinct subtypes namely PPAR alpha, PPAR delta (PPARd) and PPAR gamma. All these subtypes heterodimerizes with Retinoid X receptor (RXR) and have different physiological functions. […] To identify the compounds that activate PPAR-delta signaling, GeneBLAzer PPAR delta UAS-bla HEK293H cell line (Invitrogen, Carlsbad, CA, USA) containing a beta-lactamase reporter gene under the control of an Upstream Activator Sequence (UAS) was used to screen the Tox21 compound library. The cytotoxicity of the Tox21 compound library against the PPARd-bla cell line was tested in parallel by measuring the cell viability using CellTiter-Glo assay (Promega, Madison, WI) in the same wells.
# Tox21 Assay Protocol Summary: PPARd-bla cells were dispensed at 3000 cells/6uL/well in 1536-well black wall/clear bottom plates using a Multidrop Combi (Thermo Fisher Scientific, Waltham, MA) dispenser. After the assay plates were incubated at 37 C and 5% CO2 for 5 h, 23 nL of compounds dissolved in DMSO, positive controls or DMSO only was transferred to the assay plate by a Pintool station (Kalypsys, San Diego, CA). The assay plates were incubated at 37C for 17 h. After 1 uL of LiveBLAzerTM B/G FRET substrate was added using a Bioraptr Flying Reagent Dispenser (FRD) workstation (Beckman Coulter, Indianapolis, IN, USA), the plates were incubated at room temperature for 2 h, and fluorescence intensity was measured by an Envision plate reader (PerkinElmer, Shelton, CT). For cell viability readout that measures cytotoxicity, 3 ul/well of CellTiter-Glo reagent was added into the assay plates using a Bioraptr FRD. After 30 min incubation at room temperature, the luminescence intensity in the plates was measured using a ViewLux plate reader (PerkinElmer).
# On the % scale 0 is the no-effect control and ±100 the full control effect.
row,Compound,"activity change, negative = cytotoxicity"
1,Fc1ccccc1-c1ccccc1,8% [at 81.1 µM]
2,COC(=O)c1ccc(C(=O)OC)c(C(=O)OC)c1,-2.2%
3,O=C(O)c1ccccc1-c1ccc(C(F)(F)F)cc1,2.1%
4,O=C(O)C1CCC1,5.6%
5,CC(C)(O)Cc1ccccc1,3.82%
6,CCCCCCC(CCCCCCCCCCC(=O)OCC(COC(C)=O)OC(C)=O)OC(C)=O (stereo not given),-24.9%
7,NC(CS)C(=O)O (stereo not given),18%
8,CCCCC1CCCCC(=O)O1 (stereo not given),3%
9,CC1=CCC2C(C1)C2(C)C (stereo not given),-24.1%
10,CCC(=O)/C=C/c1ccc(OC)cc1,-15.4%
11,NS(=O)(=O)c1cc(C2(O)NC(=O)c3ccccc32)ccc1Cl (stereo not given),5.18%
12,Nc1ccc2cc(S(=O)(=O)O)ccc2c1,0.28%
13,C=C(C)C(=O)OCCC(C)OC(=O)C(=C)C (stereo not given),1.53%
14,Nc1cc(N)cc(C(=O)O)c1,9.24%
15,OC1OC[C@@H](O)[C@H](O)[C@H]1O (stereo not given in full),-24.8%
16,O=C(CCOCCOCCOCCOCCC(=O)Nc1c(I)cc(I)c(C(=O)O)c1I)Nc1c(I)cc(I)c(C(=O)O)c1I,7.71%
17,NC(=O)c1ncn([C@@H]2O[C@H](CO)[C@@H](O)[C@H]2O)c1N,4.11%
18,C=CC(=O)OCCCCCC,3.88%
19,O=C(O)c1ccc[n+]([O-])c1,5.63%
20,NS(=O)(=O)c1cc2c(cc1Cl)NC(CSCc1ccccc1)=NS2(=O)=O,13.1%

row,Compound,"activity change, negative = cytotoxicity"
1,NC(=O)c1c(Cl)cccc1Cl,-10.7%
2,COC(C(=O)O)c1ccccc1 (stereo not given),4.93%
3,COCCOC(=O)CC#N,11.5%
4,CCCCCN(CCCCC)C(=O)C(CCC(=O)O)NC(=O)c1ccc(Cl)c(Cl)c1 (stereo not given),-2.4%
5,CC(C)CCCC(C)NCCC(C)C (stereo not given),-19.1%
6,CN(C)CCOC(c1ccc(Cl)cc1)c1ccccn1 (stereo not given),-16.2%
7,CCCCOCC(C)OCC(C)O (stereo not given),-9.21% [at 81.1 µM]
8,Cc1cc(C)cc(OCC2CNC(=O)O2)c1 (stereo not given),0.684%
9,CCCC=O,0.181%
10,NC(=S)Nc1cccc2ccccc12,-1.16% [at 5.95 µM]
11,CC(=O)NC(Cc1ccccc1)C(=O)O (stereo not given),-6.01%
12,COc1cc(O)cc(O)c1,6.52%
13,CCN(CC)C(=O)c1ccc(O)c(OC)c1,1.65%
14,COc1cc(C)cc(O)c1,1.51%
15,O=c1[nH]c(=O)n([C@H]2O[C@H](CO)[C@@H](O)[C@@H]2O)cc1/C=C\Br,0.833%
16,NCC[C@H](O)C(=O)N[C@@H]1C[C@H](N)[C@@H](O[C@H]2O[C@H](CN)[C@@H](O)[C@H](O)[C@H]2O)[C@H](O)[C@H]1O[C@H]1O[C@H](CO)[C@@H](O)[C@H](N)[C@H]1O,6.61% [at 0.55 µM]
17,CCCCc1ccc2cccc(S(=O)(=O)O)c2c1,-26.2%
18,COc1cc(C(=O)N2CCOCC2)cc(OC)c1OC,-1.17%
19,COc1ccc(N=[N+]([O-])c2ccc(OC)cc2)cc1,1.5%
20,CCCCCCCCN(C)CCCCCCCC,0.364% [at 81.1 µM]
